The record followed here is PubChem BioAssay (NCATS).

For some of these results: Results with a measured potency or affinity are listed apart. Calls of active or inactive are those of the source. Starred links: 1 amine or outer side, 2 acyl side, 3 side chain; linkers in the order of their positions; H or OH if unused. Positions of bridges follow the written chain, without caps; N, C: chain ends. Non-standard residues stand in square brackets, D forms with d. Residues, ends and D or L forms follow the SMILES beside them. ξ: configuration not given here. *: point of attachment. ΔAla(3-NHCONH2) = NC(=O)NC=C(N)C(=O)O; X1 = NC1=NCCC(C(N[*:1])C(=O)[*:2])N1; ξβ3hOrn = NCCCC(N)CC(=O)*; Dap = NC[CH](N)C(=O)O

Usually AC50 stands for the midpoint of the concentration-response curve, whichever way the signal moves.

For test [1] the following is noted: Ebola virus entry reporter assay, green channel fluorescence.
For test [2] the following is noted: Ebola virus entry cell assay, ratio channel.

For the compound `CCCCc1ncc(/C=C(\Cc2cccs2)C(=O)O)n1Cc1ccc(C(=O)O)cc1`, the result in test [1] and in test [2] was inactive.

`CC(C)c1nc(CN(C)C(=O)N[C@H](C(=O)N[C@@H](Cc2ccccc2)C[C@H](O)[C@H](Cc2ccccc2)NC(=O)OCc2cncs2)C(C)C)cs1`: the compound was called inactive in test [1] and in test [2].

For `Cc1ccc(NC(=O)c2ccc(CN3CCN(C)CC3)cc2)cc1Nc1nccc(-c2cccnc2)n1`, the outcome in test [1] was inactive. The half-maximal activity concentration (AC50) in test [2] is 28.2 µM (active).

On to `COC(=O)C1=C(C)NC(C)=C(C(=O)OCCN(C)Cc2ccccc2)C1c1cccc([N+](=O)[O-])c1` (stereo not drawn), for which, in test [1], the result was inactive. In addition, the AC50 in test [2] is 28.2 µM (active).

Consider `O=P(O)(O)C(O)(Cc1cccnc1)P(=O)(O)O`, for which the result in test [1] and in test [2] was inactive.

With `CN(C)CCOC(c1ccc(Cl)cc1)c1ccccn1` (stereo not drawn), the call in test [1] and in test [2] was inactive.

Turning to `CC(C)n1c(/C=C/[C@@H](O)C[C@@H](O)CC(=O)O)c(-c2ccc(F)cc2)c2ccccc21`, the outcome in test [1] and in test [2] was inactive.

Regarding `CS(=O)(=O)OCCCCOS(C)(=O)=O`, the outcome in test [1] and in test [2] was inactive.

Consider `O=C(O)COCCN1CCN(C(c2ccccc2)c2ccc(Cl)cc2)CC1` (stereo not drawn), for which the call in test [1] and in test [2] was inactive.

Take `CC(C)Nc1cccnc1N1CCN(C(=O)c2cc3cc(NS(C)(=O)=O)ccc3[nH]2)CC1`: the compound was called inactive in test [1] and in test [2].

`C[C@@H](O)[C@H]1C(=O)N2C(C(=O)O)=C(S[C@@H]3CN[C@H](CNS(N)(=O)=O)C3)[C@H](C)[C@H]12`: the compound was called inactive in test [1] and in test [2].

Turning to `CN1CCC(=C2c3ccccc3C=Cc3ccccc32)CC1`, the compound was classed as inactive in test [1]. Besides, in test [2], the half-maximal activity concentration (AC50) was 14.1 µM (active).

Take `CCCCNc1ccc(C(=O)OCCOCCOCCOCCOCCOCCOCCOCCOCCOC)cc1`: the compound was classed as inactive in test [1] and in test [2].

In the case of `Cn1cc[nH]c1=S`, the result in test [1] and in test [2] was inactive.

Consider `CC(C)OC(=O)C(C)(C)Oc1ccc(C(=O)c2ccc(Cl)cc2)cc1`, for which the compound was classed as inactive in test [1] and in test [2].

As for `Oc1ccc(C2CNCCc3c2cc(O)c(O)c3Cl)cc1` (stereo not drawn), the compound was called inactive in test [1] and in test [2].

On to `CO/N=C(\C(=O)N[C@@H]1C(=O)N2C(C(=O)O)=C(CSc3nc(=O)c(O)nn3C)CS[C@H]12)c1csc(N)n1`, for which the call in test [1] and in test [2] was inactive.

As to `Cc1nccn1CC1CCc2c(c3ccccc3n2C)C1=O` (stereo not drawn), the result in test [1] and in test [2] was inactive.

Take `CO[C@H]1C=CO[C@@]2(C)Oc3c(C)c(O)c4c(O)c(c(/C=N/N5CCN(C)CC5)c(O)c4c3C2=O)NC(=O)/C(C)=C\C=C[C@H](C)[C@H](O)[C@@H](C)[C@@H](O)[C@@H](C)[C@H](OC(C)=O)[C@@H]1C`: the result in test [1] and in test [2] was inactive.

Regarding `COc1cc2c(cc1OC)C(=O)C(CC1CCN(Cc3ccccc3)CC1)C2` (stereo not drawn), the call in test [1] and in test [2] was inactive.

For `CC1=NS(=O)(=O)c2cc(Cl)ccc2N1`, the outcome in test [1] and in test [2] was inactive.

Regarding `COc1cc2nc(N(C)CCCNC(=O)C3CCCO3)nc(N)c2cc1OC` (stereo not drawn), the outcome in test [1] and in test [2] was inactive.

Turning to `CCOC(=O)[C@H](CCc1ccccc1)N[C@@H](C)C(=O)N1Cc2ccccc2C[C@H]1C(=O)O`, the compound was called inactive in test [1] and in test [2].

For the compound `CC(COc1ccccc1)N(CCCl)Cc1ccccc1` (stereo not drawn), the result in test [1] and in test [2] was inactive.

Consider `CC[N+](C)(C)c1cccc(O)c1`, for which the compound was classed as inactive in test [1] and in test [2].

As to `OC(Cn1cncn1)(Cn1cncn1)c1ccc(F)cc1F`, the compound was called inactive in test [1] and in test [2].

In the case of `CC(C)[N+](C)(CCOC(=O)C1c2ccccc2Oc2ccccc21)C(C)C`, the compound was called inactive in test [1] and in test [2].

Regarding `CC(C)c1c(C(=O)Nc2ccccc2)c(-c2ccccc2)c(-c2ccc(F)cc2)n1CC[C@@H](O)C[C@@H](O)CC(=O)O`, the outcome in test [1] and in test [2] was inactive.

In the case of `CCCCN1C[C@H](O)[C@@H](O)[C@H](O)[C@H]1CO`, the result in test [1] and in test [2] was inactive.

With `O=C(O)c1cn(C2CC2)c2cc(N3CCNCC3)c(F)cc2c1=O`, the compound was classed as inactive in test [1] and in test [2].

On to `NCCC(O)(P(=O)(O)O)P(=O)(O)O`, for which the call in test [1] and in test [2] was inactive.

For `Cc1ccc(S(=O)(=O)NC(=O)NN2CC3CCCC3C2)cc1` (stereo not drawn), the compound was classed as inactive in test [1] and in test [2].

As to `CCc1ccc(CCOc2ccc(CC3SC(=O)NC3=O)cc2)nc1` (stereo not drawn), the call in test [1] and in test [2] was inactive.

Take `CCCC(=O)Nc1ccc(OCC(O)CNC(C)C)c(C(C)=O)c1` (stereo not drawn): the compound was called inactive in test [1] and in test [2].

Take `CCn1cc(C(=O)O)c(=O)c2cc(F)c(N3CCNCC3)cc21`: the compound was classed as inactive in test [1] and in test [2].

On to `O=NN(CCCl)C(=O)NC1CCCCC1`, for which the compound was classed as inactive in test [1] and in test [2].

As for `C1N2CN3CN1CN(C2)C3`, the compound was called inactive in test [1] and in test [2].

In the case of `COC(=O)C1=C(C)NC(C)=C(C(=O)OC(C)C)C1c1cccc2nonc12` (stereo not drawn), the call in test [1] and in test [2] was inactive.

Consider `NCCCC(N)CC(=O)NCC1NC(=O)C(CO)NC(=O)C(N)CNC(=O)C(C2CCN=C(N)N2)NC(=O)C(=CNC(N)=O)NC1=O` (stereo not drawn) (H-[Dap]S[Dap](ξβ3hOrn)[ΔAla(3-NHCONH2)][X1]; lactam 1-C; configuration not given here), for which the outcome in test [1] and in test [2] was inactive.

Consider `C[C@@H]1C[C@H]2[C@@H]3CCC4=CC(=O)C=C[C@]4(C)[C@@]3(F)[C@@H](O)C[C@]2(C)[C@@]1(O)C(=O)CO`, for which the compound was classed as inactive in test [1] and in test [2].

For the compound `CC(C)(C(=O)O)c1ccc(C(O)CCCN2CCC(C(O)(c3ccccc3)c3ccccc3)CC2)cc1` (stereo not drawn), the compound was classed as inactive in test [1] and in test [2].

Regarding `O=C(c1ccccc1)c1ccc2n1CCC2C(=O)O` (stereo not drawn), the compound was called inactive in test [1] and in test [2].

For `CCN(CC)CCNC(=O)c1cc(Cl)c(N)cc1OC`, the compound was classed as inactive in test [1] and in test [2].

For `CCCNC(=O)NS(=O)(=O)c1ccc(Cl)cc1`, the compound was classed as inactive in test [1] and in test [2].
